High-throughput results (PubChem BioAssay)
CYP2C19 inhib = human CYP2C19 inhibition; P33261; inhibition, % at 5 µM; actives 21% (n = 96,000); CYP2C19 Supersomes, luciferin-H EGE luminescence, 30 min;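 active = CYP2C19 inhibition above a set limit at 5 µM in the primary screen, cut at about 50% in these data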;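 also: plate controls were negative control wells for no effect and 2.5 mM tranylcypromine positive control for full effect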
Target sequence (P33261 whole entry, looked up): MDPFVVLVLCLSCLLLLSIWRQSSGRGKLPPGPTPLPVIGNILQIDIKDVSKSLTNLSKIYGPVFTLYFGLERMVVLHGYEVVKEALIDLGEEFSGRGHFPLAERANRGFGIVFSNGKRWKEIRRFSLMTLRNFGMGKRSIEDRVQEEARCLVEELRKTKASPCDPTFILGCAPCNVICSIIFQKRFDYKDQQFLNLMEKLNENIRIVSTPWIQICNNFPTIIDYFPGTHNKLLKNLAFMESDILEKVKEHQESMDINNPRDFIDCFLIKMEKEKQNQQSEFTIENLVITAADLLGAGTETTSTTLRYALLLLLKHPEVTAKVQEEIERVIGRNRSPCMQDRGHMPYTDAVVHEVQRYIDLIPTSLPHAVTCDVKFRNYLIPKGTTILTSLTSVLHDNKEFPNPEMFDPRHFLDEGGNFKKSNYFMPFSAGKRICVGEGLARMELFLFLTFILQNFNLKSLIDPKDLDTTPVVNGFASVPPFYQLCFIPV
PostGolgi ctrl = growth of the yeast control strain, post-Golgi counter-screen. inhibition, % at 10 µM. AID 738. efflux-deficient yeast background strain, growth absorbance A615, 16 h. actives 5% (n = 98,000)
CYP2C19 activ = increases human CYP2C19 enzyme activity. 96,000 tested, under 10 active. activation factor at 5 µM. recombinant CYP2C19, luciferin-H EGE luminescence; stronger effect = higher value; 0 = fully inhibited enzyme, 1 = untreated enzyme. P33261. AID 1025;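 active = activation factor of at least 2 at 5 µM in the primary screen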;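 also: 0 = wells with 2.5 mM tranylcypromine and 1 = vehicle-only wells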
CYP2C9 inh = human CYP2C9 inhibition. CYP2C9 Supersomes, luciferin-H conversion, luminescence. inhibition, % at 5 µM. actives 20% (n = 96,000);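 active = blocking of liver enzyme CYP2C9 beyond about 50% at 5 µM, limit read from the data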
PostGolgi yeast = growth inhibition of a yeast mutant, post-Golgi transport screen | post-Golgi transport phenotypic cell assay | inhibition, % at 10 µM | actives 0.9% (n = 98,000) | AID 739;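 also: yeast cells grown in 1536-well plates; yeast grown about 18 h at 30C before absorbance read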
CYP2C9 act = increases human cytochrome P450 2C9 activity. recombinant CYP2C9, luciferin-H conversion, luminescence; stronger effect = higher value; factor 1 = untreated enzyme, 0 = blocked. activation factor at 5 µM. AID 1024. actives 1.4% (n = 96,000);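 active = activation factor of 2 or more for CYP2C9 at a 5 µM dose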;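 also: 0 = sulfaphenazole-blocked wells and 1 = vehicle-only wells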
Starred values were filed as active, the others as inactive; . = no result given. Shown are actives, neighbours in structure and some others; about 32% of the full set was active somewhere. Rule as the data show it, unless noted: active = inhibition above about 30%; inactive = the rest.

SMILES	CYP2C19 inhib	PostGolgi ctrl	CYP2C19 activ	CYP2C9 inh	PostGolgi yeast	CYP2C9 act
CC(=O)Nc1ccc(NC(=O)CN(c2ccccc2Cl)S(C)(=O)=O)cc1	14	-5	0.9	-2	6	1
Fc1cccc(CN2CCN(c3ncccn3)CC2)c1	25	1	0.7	7	-1	0.9
O=C(CC(NS(=O)(=O)c1ccc(Cl)cc1)c1ccco1)NCc1cccnc1 (configuration not stated)	88*	5	0.1	70*	1	0.3
Cc1cc2oc(=O)cc(CN3CCCCC3)c2cc1C(C)C	7	8	0.9	32	-6	0.7
O=S(=O)(Nc1ccc2c(c1)nc1n2CCOC1)c1ccccc1	2	7	1	17	-10	0.8
Cc1ccc(NC(=O)CSc2nnc(Cc3cccn3C)n2-c2ccc(F)cc2)c(C)c1	22	11	0.8	68*	3	0.3
CCN(CC)S(=O)(=O)c1ccc(C(=O)Nc2c3c(nn2C(C)(C)C)CS(=O)(=O)C3)cc1	-3	4	1	76*	4	0.2
COc1ccc(Cc2nnc(NC(=O)c3ccco3)s2)cc1	37	15	0.6	65*	-6	0.3
CCN(CC)C(=O)c1sc(NC(=O)C(Sc2ccccc2)c2ccccc2)c(C(=O)OC(C)C)c1C (configuration not stated)	21	8	0.8	84*	-6	0.2
CCCCC(=O)Nc1ccc(NC(=O)c2ccccc2OC)cn1	78*	1	0.2	-247	-15	3.5*
O=C(C(NS(=O)(=O)c1cccs1)c1ccccc1)N1CCN(c2ccccc2F)CC1 (configuration not stated)	69*	18	0.3	56*	-3	0.4
COc1cccc(-c2nc(Cc3ccc(OC)c(OC)c3)no2)c1	58*	5	0.4	17	0	0.8
Cc1nc2ccccc2c(=O)n1NCc1cccs1	75*	22	0.3	21	-2	0.8
Cc1ccccc1CSc1nc2n(n1)C(c1cccs1)C1=C(CCCC1=O)N2 (configuration not stated)	17	9	0.8	58*	-15	0.4
CCOc1ccc(S(=O)(=O)n2nnc3ccccc32)cc1C	-7	-2	1.1	-24	5	1.2
COc1ccc(C(C#N)Nc2ccccc2)cc1 (configuration not stated)	18	0	0.8	8	-1	0.9
COc1ccc(-c2cc(-c3ccc(F)cc3)nc(N3CCN(C)CC3)n2)cc1	.	32*	.	.	20	.
COC(=O)C(Cc1ccc(O)cc1)NC(=O)c1ccccc1OC (configuration not stated)	53*	-7	0.5	-128	-4	2.3*
Cn1c(SCC(=O)N(C2CCCCC2)C2CCCCC2)nnc1-c1cccs1	47	6	0.5	8	-5	0.9
O=C(O)CCc1nn2c3ccccc3nc2n(CCN2CCCCC2)c1=O	.	10	.	.	-12	.
CCCOc1ccc(CSc2nc3ccccc3[nH]2)cc1	39	-1	0.6	90*	-7	0.1
CNC(=O)CN(c1ccc(F)cc1)S(=O)(=O)c1cc(C)ccc1OC	82*	4	0.2	80*	11	0.2
C=CCn1c(CCNC(=O)C(C)(C)C)nc2ccccc21	40	14	0.6	8	9	0.9
CS/C(=N\S(=O)(=O)c1ccc(N)cc1)NS(=O)(=O)c1cccs1	9	18	0.9	42	5	0.6
COc1ccccc1C(=O)NCCN1CCN(C(=O)c2ccccc2OC)CC1	6	5	0.9	-1	-1	1
CON(C)c1nc(NCC(C)C)nc(OCC#N)n1	-2	2	1	0	1	1
COc1ccc2c(c1)OCC1=C2CCC2(C)C(=O)CC=C12 (configuration not stated)	42	4	0.6	64*	0	0.4
Oc1ccc(-n2cnnn2)cc1	-10	2	1.1	-41	3	1.4
CN(C(=O)C12CC3CC(CC(C3)C1)C2)C1(C)CCS(=O)(=O)C1 (configuration not stated)	-1	18	1	-9	2	1.1
